Screen size: about 360,000 compounds; about 8,200 (2.3%) were called active. No stated cut-off is given here; in the data, active means inhibition above about 27%; inactive means the rest. The entries come from a sample that favours actives as a whole.
What follows are compounds tested against Fructose-bisphosphate aldolase (Mycobacterium tuberculosis (strain ATCC 25618 / H37Rv)) (UniProt P9WQA3) (assay: Mtb FBA enzyme inhibitors, primary screen, biochemical, fluorescence, strain H37Rv (AID 588726;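 further: 0% = vehicle and 100% = reference inhibitor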)). Settings: purified M. tuberculosis FBA, fluorescence read-out, at 1 µM, active compounds read high.
Fructose-bisphosphate aldolase (Mycobacterium tuberculosis (strain ATCC 25618 / H37Rv)), sequence (P9WQA3 whole entry, looked up): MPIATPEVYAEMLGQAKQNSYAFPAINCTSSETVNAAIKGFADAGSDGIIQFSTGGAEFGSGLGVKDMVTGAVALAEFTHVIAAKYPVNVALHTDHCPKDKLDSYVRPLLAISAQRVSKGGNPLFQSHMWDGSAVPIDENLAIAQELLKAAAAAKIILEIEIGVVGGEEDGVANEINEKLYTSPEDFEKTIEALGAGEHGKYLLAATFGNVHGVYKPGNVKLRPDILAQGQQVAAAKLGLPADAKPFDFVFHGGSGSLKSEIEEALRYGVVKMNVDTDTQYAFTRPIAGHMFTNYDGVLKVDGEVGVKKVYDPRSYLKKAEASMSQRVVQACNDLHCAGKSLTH

Compound | inhibition
Cc1cc(C(=O)OCC(=O)Nc2nnc(C(C)C)s2)c2ccccc2n1 | 1.64% (inactive)
COc1ccc2nc(N3CCN(C(=O)c4ccc([N+](=O)[O-])o4)CC3)sc2c1 | -2.42% (inactive)
CCC(C)(C(=O)NC1CCCC1)N(C(=O)CNC(C)=O)c1ccc(C)cc1 (stereo not drawn) | 1.41% (inactive)
CC(C)CNC(=O)/C=C/C(=O)O | 10.5% (inactive)
Cc1cccc(-c2nc3ccc(C(=O)NCCN4CCN(C)CC4)cc3nc2-c2cccc(C)c2)c1 | 25.3% (inactive)
Cc1cc(OCC(=O)Nc2nccs2)c2c(C)c(C)c(=O)oc2c1 | 5.31% (inactive)
Cn1cccc1C(C#N)c1ccccc1C#N (stereo not drawn) | -1.4% (inactive)
Nn1c(SCC(=O)NC2CCCC2)nnc1-c1ccccc1F | -0.66% (inactive)
COc1ccc(S(=O)(=O)Nc2cccc3c2O[C@H](CN(C)S(=O)(=O)c2ccc(OC)cc2)[C@@H](C)CN([C@H](C)CO)C3=O)cc1 | 0.3% (inactive)
Cc1ccc(CNC(=O)c2ccccc2CCc2ccccc2)cc1 | -1.34% (inactive)
O=C1CCCN1CCCNC(=S)Nc1ccc(F)c(Cl)c1 | -1.02% (inactive)
CC1CC2=C(CC1/C=N/NC(N)=S)C(C)(C)CCC2 (stereo not drawn) | -2.62% (inactive)
C#CCSc1nnc(-c2sc3ccccc3c2Cl)o1 | 4.19% (inactive)
COC(=O)c1c(-c2ccsc2)oc2ccc(-c3cc(OC)c(OC)c(OC)c3)cc12 | 27.6% (active)
COc1ccc(CCNC(=O)/C(C#N)=C2\N=C(NC(=O)c3cccs3)c3ccccc32)cc1 | -0.53% (inactive)
CC(C)CN(C(=O)CSc1ncnc2sccc12)C1CCS(=O)(=O)C1 (stereo not drawn) | 2.25% (inactive)
CC1CC(C)(C)CC2(C1)NC(=O)N(CC(=O)Nc1nccs1)C2=O (stereo not drawn) | 1.81% (inactive)
C[C@H]1CN([C@@H](C)CO)C(=O)CCCn2cc(nn2)CO[C@@H]1CN(C)C(=O)Nc1ccccc1 | 0.08% (inactive)
Clc1ccc(CSc2nnc([C@@H]3CCCN3)o2)cc1 | 4.22% (inactive)
COc1ccc2c(CC(=O)OCC(=O)NC(N)=O)coc2c1 | 2.04% (inactive)
C/C(=N/NC(=O)CN1CCN(S(=O)(=O)c2ccc(Br)cc2)CC1)c1ccncc1 | -1.72% (inactive)
COCCCNC(=O)c1ccc(-c2c(C)noc2C)c2ccoc12 | 1.17% (inactive)
COc1ccccc1N(C)S(=O)(=O)c1ccc(C(=O)N2CCC(C(N)=O)CC2)cc1 | 2.31% (inactive)
N/C(=N\OC(=O)CCn1cccc(C(F)(F)F)c1=O)c1ccc(OC(F)(F)F)cc1 | 1.82% (inactive)
Cc1ccc(C2=Nc3c(ccc4ccccc34)C(c3ccncc3)=NN2)cc1 | 1.27% (inactive)

Compound | inhibition
COCCCn1c(C(=O)NC2CCCCC2)cc2c(=O)n3cccc(C)c3nc21 | 37.6% (active)
CCCc1cc(=O)oc2c(C)c(OCC(=O)NCc3ccccn3)ccc12 | 0.52% (inactive)
O=c1c2ccccc2nc(-c2ccccc2)n1-c1ccccn1 | -4.31% (inactive)
CN(Cc1ccc(C(F)(F)F)cc1)C(=O)[C@H]1O[C@@H](n2cnc3c(N)ncnc32)[C@H](O)[C@@H]1O | -0.98% (inactive)
Fc1ccc(/C=N/n2c(COc3ccccc3)n[nH]c2=S)cc1 | 2.47% (inactive)
CC1CCCN(C(=O)c2cc(-c3ccco3)nc3ccccc23)C1 (stereo not drawn) | 114% (active)
CSc1nnc(-c2ccc(C(F)(F)F)cn2)o1 | 7.82% (inactive)
O=C(Nc1ccc(-c2nnc(-c3ccccc3)o2)cc1)C1CCCO1 (stereo not drawn) | 61.2% (active)
CC(C)n1c(-c2cccs2)nc2ccccc21 | 32.3% (active)
C[C@@H]1CN([C@@H](C)CO)C(=O)c2cc(Br)cnc2O[C@@H]1CN(C)C(=O)C1CCCCC1 | -2.01% (inactive)
CCN(CC)CCCNC(=O)COc1ccc2oc3c(c2c1)CCCC3 | 0.55% (inactive)
O=S(=O)(c1cccc(-c2nnc(SC(F)F)n2-c2ccccc2)c1)N1CCCCC1 | 5.7% (inactive)
Cc1cc(C)cc(NC(=O)CCN2C(=O)c3ccccc3C2=O)c1 | 0.74% (inactive)
O=C(O)CCc1nc2cc(Cl)ccc2n(Cc2ccccc2)c1=O | 1.59% (inactive)
Nc1ccc(-c2nnc(-c3ccc(-c4ccccc4)cc3)o2)cc1 | 62.9% (active)
Cc1cccc(-c2cnc(C(O)c3cc(C)cc(C)c3)[nH]2)c1 (stereo not drawn) | -2% (inactive)
N#Cc1cccc(OC(=O)c2ccc3c(=O)n4c(nc3c2)CCC4)c1 | 1.39% (inactive)
COc1cc2sc(C)nc2cc1C | 4.23% (inactive)
O=S(=O)(Nc1ccc2[nH]ncc2c1)c1ccccc1Cl | -2.11% (inactive)
Cc1cc(C)cc(NC(=O)C(OC(=O)c2ccc(O)cc2)c2ccccc2)c1 (stereo not drawn) | 2.39% (inactive)
CCOC(=O)c1cc(C(C)C)sc1NC(=O)COC(=O)c1nccnc1N | 55.2% (active)
Cc1cc(C)nc(Nc2n[nH]c(-c3ccccc3N)n2)n1 | 15.2% (inactive)
COc1ccc(-c2coc3c(C(=O)NC(C)C)cccc23)c(C)c1 | -2.36% (inactive)
COc1cc(/C=C/C2=CC(C)(C)NC(=S)N2)cc(OC)c1OC | -5.13% (inactive)
COc1ccc2c(C)cc(SCC(=O)NCC3CCCO3)nc2c1 (stereo not drawn) | 4.79% (inactive)

Compound | inhibition
CC(C)(C)c1cc2cccnc2n1Cc1cccc(F)c1 | 3.01% (inactive)
CC(=O)NC(CC(=O)Nc1nccs1)c1ccccc1 (stereo not drawn) | 6.36% (inactive)
O=C(CCNC(=O)c1ccccc1)NN=Cc1ccc(Br)o1 | 0.48% (inactive)
COc1ccc2sc(-c3ccc(N(C)C)cc3)c(-c3ccc4cc[nH]c4c3)c2c1 | 41% (active)
COc1cc(Br)cc(/C=N/c2ncn[nH]2)c1O | -0.39% (inactive)
Nc1ccc2c(c1)C(O)c1ccc(Cl)cc1-2 (stereo not drawn) | 0.95% (inactive)
CN(C)/C=N/c1cc(=O)n(C)c(=O)n1CC1CC1 | -0.52% (inactive)
O=C(Nc1cccc2ccccc12)N1CCN(Cc2ccc3c(c2)OCO3)CC1 | 41.2% (active)
O=C1NCC(Nc2ccccc2)C(=O)N1 (stereo not drawn) | -2.44% (inactive)
CCOc1ccc2nc(NCCNS(=O)(=O)c3ccccc3)c(C#N)cc2c1 | 40.1% (active)
CCOc1c2ccc(C(=O)NCc3ccc(OC(F)(F)F)cc3)cc2nn1C | 44% (active)
COc1ccc(/C=N/NC(=O)C(C)N(c2ccc(OC)cc2)S(C)(=O)=O)cc1 (stereo not drawn) | -1.16% (inactive)
COc1cc(OC)c(S(=O)(=O)Nc2ccccc2C(=O)O)cc1S(=O)(=O)Nc1ccccc1C(=O)O | 30.9% (active)
CCCCC(CC(C)O)c1n[nH]c(=S)n1-c1ccccc1 (stereo not drawn) | 2% (inactive)
CC(Nc1nc(N2CCOCC2)nc2ccccc12)c1ccccc1 (stereo not drawn) | 50.4% (active)
CCc1cc(=O)oc2c(C)c(OCC(=O)NCCN3CCOCC3)ccc12 | 18% (inactive)
CCC1CCCCN1CCCNC(=O)c1cc2c(Cl)nc3ccccc3c2s1 (stereo not drawn) | -4.11% (inactive)
Cn1cncc1COC(=O)c1ccc(Cl)cc1 | 3.05% (inactive)
Cc1cc(C(=O)OCC(=O)c2c(N)n(C)c(=O)n(C)c2=O)c(C)o1 | 0.07% (inactive)
CCOC(=O)C1CN(S(=O)(=O)c2ccc(OC)cc2)c2cc(Cl)ccc2O1 (stereo not drawn) | 2.59% (inactive)
Cc1ccccc1N1CC(c2nc3ccccc3[nH]2)CC1=O (stereo not drawn) | 0.05% (inactive)
COc1ccc(S(=O)(=O)N2CCN(c3cnccn3)CC2)cc1 | 2.14% (inactive)
COc1cc(C2C(C#N)=C(C)NC3=C2C(=O)CC(C)(C)C3)ccc1O (stereo not drawn) | 0.13% (inactive)
CC(C)c1nc(N2CCOCC2)c(C#N)c2c1COC(C)(C)C2 | 48.2% (active)
O=C1OCCN1C(=O)[C@H]1[C@H](c2ccc(Cl)cc2)C(c2cccc(Cl)c2)=NN1c1ccc(Br)cc1 | 57.4% (active)

Compound | inhibition
CCN(CC)c1ccc(NC(=O)C2CCC(CNc3c(N4CCCC4)c(=O)c3=O)CC2)c(C)c1 (stereo not drawn) | -0.83% (inactive)
CCN(C(=O)Cc1c(C(=O)O)n(CC)c2ccccc12)c1ccccc1C | 0.97% (inactive)
Cc1nc2ccc(S(=O)(=O)NCC(=O)O)cc2s1 | 0.49% (inactive)
O=C(Nc1cccnc1)c1noc2c1CCCCC2 | 1.31% (inactive)
CCN1C(=O)N[C@@H](c2ccccc2)[C@H](C(C)=O)[C@H]1C | 1.5% (inactive)
C[C@@H]1CN([C@@H](C)CO)C(=O)CCCn2cc(nn2)CO[C@H]1CN(C)S(=O)(=O)c1ccc(-n2cccn2)cc1 | -4.05% (inactive)
COc1ccc(C(=O)Cn2nnc(-c3ccc(N4CCOCC4)cc3)n2)cc1OC | -1.43% (inactive)
CCc1nc2c(OCC(N)=O)cccn2c1N(C)C(=O)c1ccc(OC)cc1 | -2.06% (inactive)
OC[C@@H]1CN(Cc2cccs2)C[C@H](n2cnc3c(Nc4ccccc4)ncnc32)O1 | 44.8% (active)
CC(C)(C)c1ccc(C(=O)NCCn2c(N)c(C#N)c3nc4ccccc4nc32)cc1 | 144% (active)
CC(C)c1ccc(/C=C/C(=O)NCCCN2CCOCC2)cc1 | 0.72% (inactive)
Clc1ccc(Cl)c(Oc2ccc(Oc3nc(Cl)ccc3Cl)cc2)n1 | 4.19% (inactive)
CO[C@H]1[C@@H]2C=CO[C@@H](O[C@H]3O[C@@H](CO)[C@H](O)[C@@H](O)[C@@H]3O)[C@@H]2[C@@]2(CO)O[C@@H]12 | 2.4% (inactive)
O=c1[nH]nc(SCCS(=O)(=O)c2ccc(F)cc2)n1-c1ccccc1C(F)(F)F | 1.24% (inactive)
O=C(CSc1nc2ccccc2c(=O)n1Cc1ccc(F)cc1)NCC1CCCO1 (stereo not drawn) | 2.15% (inactive)
CN1C(=O)c2ccc(C(=O)Nc3ccc(Br)cn3)cc2C1=O | -2.34% (inactive)
CCOc1ccc(NC(=O)c2ccc(NC(=O)C3CCCO3)cc2)cc1 (stereo not drawn) | 0.48% (inactive)
Cc1cc(C(=O)CC#N)c(C)n1-c1c(C)n(C)n(-c2ccccc2)c1=O | 2.39% (inactive)
Cc1cc(C)c(S(=O)(=O)c2ccccc2)c(OC(=O)c2c(F)cccc2Cl)n1 | 2.73% (inactive)
CCn1c(=O)cc(SCC(=O)NCCC2=CCCCC2)c2ccccc21 | 6.21% (inactive)
COc1cc2c(cc1OC)C(Nc1ccc(S(N)(=O)=O)cc1)=NC(C)(C)C2 | 0.94% (inactive)
O=C(NCc1cccc(Cl)c1)C1CCC(=O)N(C2CC2)C1 (stereo not drawn) | 1.48% (inactive)
O=C(O)CSc1ccc(S(=O)(=O)N2CCCC2)cn1 | -0.83% (inactive)

Source: PubChem BioAssay AID588726 (The Scripps Research Institute Molecular Screening Center, 2011)
